Calls of active or inactive are those of the source.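 How the source made its calls, unless noted: active means fluorescence slope after compound addition differing from the mean of all screened samples at 99.7% confidence, in either direction; inactive means the rest.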
Key:
[1] = inhibitors of TNFa-induced NFkB p65 translocation, primary screen, imaging, HUVEC, MLSMR starter and 10KST1 sets (AID 438;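 active means inhibition above 20% together with a positive visual image hit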;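 further: compound added about 3h40 before a 20 min TNFalpha stimulation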;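 on inhibition: signal is the nuclear over cytoplasmic p65 intensity ratio per well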); details: HUVEC TNFa-induced p65 nuclear translocation; cell count: measured here: nuclei count (cytotoxicity indicator), at 2.08 µM; inhibition: at 2 µM, stronger effect = higher value, 0% TNFa-plus-vehicle, 100% no-TNFa wells
[2] = reduction of polyQ htt aggregates in cells – imaging, exon1htt(103Q)mCFP cells, high-content imaging, primary screen (AID 483;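 active means visual image review flags a hit and inhibition of aggregation exceeds 20%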;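 further: compound exposure lasted 3 days before fixation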;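 on nuclei count: percent of the per-plate median nuclei count of sample wells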); details: exon1htt(103Q)mCFP cell line, aggregate imaging, at 2 µM; inhibition of aggregation: stronger effect = higher value; nuclei count: measured here: cell count, toxicity
[3] = endothelial E-selectin expression blockers – imaging, HUVEC, immunofluorescence, MLSMR starter and 10KST1 sets, primary screen (AID 487;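 active means visually confirmed hit in the image check and inhibition above 20%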;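 on inhibition: signal is fraction of cell area covered by stained E-selectin grains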;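 on nuclei count: 100% = median nuclei count of all wells on the same plate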); details: HUVEC TNFalpha-induced E-selectin immunofluorescence imaging, at 2 µM; inhibition: stronger effect = higher value; nuclei count: measured here: cell number, toxicity
[4] = target: Voltage-gated potassium channel subunit beta-2 (Rattus norvegicus) (UniProt P62483); experiment: inhibitors of rat Kvbeta2 reductase activity – biochemical, NADPH fluorescence, primary screen (AID 622;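 active means fluorescence slope higher than the sample average by over 3 SD, cut at about -0.22 in these data, passing the limit was not always enough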;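 further: slope of raw intensity against log time taken from 70 to 1610 s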); details: recombinant KvBeta, 4-cyanobenzaldehyde reduction, at 10 µM, stronger effect = higher value
[5] = target: Voltage-gated potassium channel subunit beta-2 (Rattus norvegicus) (UniProt P62483); experiment: enhancers of rat Kvbeta2 NADPH turnover – biochemical, NADPH fluorescence, primary screen (AID 623;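 active means NADPH fluorescence slope more negative than the mean of all samples by about 3 SD, 99.7% confidence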;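 further: fluorescence intensity change per second fitted from 20 to 320 s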); details: Recombinant KvBeta, NADPH fluorescence decrease slope, 10 min; at 10 µM; stronger effect = lower value
[6] = target: Alpha-2C adrenergic receptor (Homo sapiens) (UniProt P18825); experiment: compounds altering alpha2C-coupled GIRK flux – cell-based, HEK293 alpha2C/GIRK1/2, thallium flux, primary screen (AID 624); details: thallium flux BTC fluorescence, at 10 µM, actives lie on both sides;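 further: slope of fluorescence ratio to pre-addition baseline per second over 15 to 24 s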
[7] = blockers of RIG-like receptor reporter activation – cell-based, Sendai virus stimulus, luciferase, 10K MLSCN set, TLR/RLR signaling modifier project, primary screen (AID 602276;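 active means inhibition at or above 50% at 10 µM; inactive means inhibition below 50%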;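 further: firefly luciferase from ISG56 promoter only with Renilla not read in this screen; 0% = Sendai virus plus DMSO and 100% = medium plus DMSO without virus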); details: HEK293 RL24 IRF3 luciferase reporter, at 10 µM, stronger effect = higher value
[8] = TLR3 IRF3 reporter activation blockers – cell-based, poly I:C stimulus, luciferase, 10K MLSCN set, primary screen (AID 602277;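 active means inhibition of the reporter signal at or above 50%; inactive means inhibition below 50%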); details: HEK293-TLR3 RL24 IRF3 luciferase reporter, at 10 µM, stronger effect = higher value

Alpha-2C adrenergic receptor (Homo sapiens), sequence (P18825 whole entry, looked up): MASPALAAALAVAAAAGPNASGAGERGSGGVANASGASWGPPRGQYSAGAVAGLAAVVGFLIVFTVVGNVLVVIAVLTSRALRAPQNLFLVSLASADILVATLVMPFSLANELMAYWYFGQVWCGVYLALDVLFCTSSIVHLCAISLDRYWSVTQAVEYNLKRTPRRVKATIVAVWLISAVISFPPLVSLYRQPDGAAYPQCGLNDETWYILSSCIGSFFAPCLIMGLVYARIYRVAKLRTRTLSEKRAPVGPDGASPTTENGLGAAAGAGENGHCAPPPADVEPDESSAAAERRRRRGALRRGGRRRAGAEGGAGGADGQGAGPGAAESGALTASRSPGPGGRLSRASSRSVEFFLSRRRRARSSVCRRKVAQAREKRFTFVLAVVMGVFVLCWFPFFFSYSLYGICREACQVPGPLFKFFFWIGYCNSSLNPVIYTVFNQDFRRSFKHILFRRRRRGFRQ
Voltage-gated potassium channel subunit beta-2 (Rattus norvegicus), sequence (P62483 whole entry, looked up): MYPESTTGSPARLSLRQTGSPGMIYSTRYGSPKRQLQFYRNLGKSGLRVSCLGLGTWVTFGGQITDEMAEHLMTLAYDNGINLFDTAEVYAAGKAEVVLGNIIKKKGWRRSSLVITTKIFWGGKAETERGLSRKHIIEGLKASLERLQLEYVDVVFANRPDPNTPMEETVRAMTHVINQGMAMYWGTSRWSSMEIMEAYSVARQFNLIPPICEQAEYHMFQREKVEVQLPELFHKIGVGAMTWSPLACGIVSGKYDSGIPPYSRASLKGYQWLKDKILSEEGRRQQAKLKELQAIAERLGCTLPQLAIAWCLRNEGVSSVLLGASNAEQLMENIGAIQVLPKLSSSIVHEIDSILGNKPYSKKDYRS

| Structure (SMILES) | cell count [1] | inhibition [1] | inhibition of aggregation [2] | nuclei count [2] [%] | inhibition [3] | nuclei count [3] [%] | fluorescence slope [4] | NADPH fluorescence slope [5] | slope [6] | inhibition [7] | inhibition [8] |
| --- | --- | --- | --- | --- | --- | --- | --- | --- | --- | --- | --- |
| Cn1c(=O)[nH]c(=O)c2c1nc(Br)n2Cc1ccccc1F | 668 | 8.8% (inactive) | 19.4% (inactive) | 68.3 | 4.9% (inactive) | 106 | -0.467 (inactive) | -3.7e-05 (inactive) | 0.00509 (inactive) | 9.21% (inactive) | 12.8% (inactive) |
| O=C(CN1CCN(Cc2ccc(F)cc2Cl)C1=O)NCCCN1CCOCC1 | 477 | 7% (inactive) | -27.6% (inactive) | 65.3 | -63.8% (inactive) | 99.9 | -0.523 (inactive) | -3.8e-05 (inactive) | 0.00757 (inactive) | 0.912% (inactive) | 36.5% (inactive) |
| COc1ccc(-c2ccc(=O)n(Cc3cc(=O)n4ccccc4n3)n2)cc1 | 789 | -6.4% (inactive) | -19.1% (inactive) | 99.5 | -101% (inactive) | 140 | -0.108 (inactive) | -3.8e-05 (inactive) | 0.00509 (inactive) | 7.67% (inactive) | 12.2% (inactive) |
| CC1=C(C)[N+](=O)C2CCCCC2N1[O-] (stereo not drawn) | 705 | 3.9% (inactive) | 13.8% (inactive) | 104 | 58% (inactive) | 86.5 | -0.368 (inactive) | -0.000147 (inactive) | 0.00784 (inactive) | -0.132% (inactive) | 16.1% (inactive) |
| COc1ccccc1Cn1c(-c2ccco2)nc2nc3ccccc3nc21 | 612 | -10.5% (inactive) | -8.4% (inactive) | 109 | -13.1% (inactive) | 117 | -0.366 (inactive) | -7.7e-06 (inactive) | 0.00597 (inactive) | 1.34% (inactive) | -13.9% (inactive) |
| COc1nnc(-c2ccc(C)c(S(=O)(=O)NCCO)c2)c2ccccc12 | 325 | -2.7% (inactive) | 11.7% (inactive) | 75.4 | -17.6% (inactive) | 95.3 | -0.424 (inactive) | 1e-05 (inactive) | 0.0039 (inactive) | 1.8% (inactive) | 28.9% (inactive) |
| CN(c1ccccc1)S(=O)(=O)c1ccc(C(=O)OCC(=O)NCc2ccco2)cc1 | 608 | 11.6% (inactive) | 14.7% (inactive) | 112 | -37.2% (inactive) | 99.7 | -0.588 (inactive) | 2e-05 (inactive) | 0.00551 (inactive) | -14.7% (inactive) | 0.385% (inactive) |
| O=C(NCc1ccc2c(c1)OCO2)C1CCC(CNS(=O)(=O)c2ccccc2)CC1 (stereo not drawn) | 316 | 8.9% (inactive) | -31.1% (inactive) | 111 | -4.9% (inactive) | 116 | -0.489 (inactive) | 1.3e-05 (inactive) | 0.00655 (inactive) | 11.6% (inactive) | 26.6% (inactive) |
| Nn1cnnc1SCC(=O)Nc1ccc2c(c1)OCCO2 | 553 | 7.2% (inactive) | -23.3% (inactive) | 96 | -74.7% (inactive) | 208 | -0.351 (inactive) | -8.3e-06 (inactive) | 0.00546 (inactive) | 1.38% (inactive) | -17% (inactive) |
| O=S(=O)(c1ccc(-c2csc(-c3cccnc3)n2)cc1)N1CCCCC1 | 372 | -1.7% (inactive) | -2% (inactive) | 102 | -30.5% (inactive) | 116 | -0.604 (inactive) | -9e-06 (inactive) | 0.0051 (inactive) | -0.353% (inactive) | -37.2% (inactive) |
| COC(=O)[C@H](C)NC(=O)NCc1ccc(F)cc1 | 589 | -23.8% (inactive) | 24.3% (inactive) | 100 | -131% (inactive) | 96.1 | -0.622 (inactive) | -1.3e-05 (inactive) | 0.00843 (inactive) | 6.37% (inactive) | -35.7% (inactive) |
| c1ccc2c(c1)nc(NC1CCCCC1)c1nncn12 | 446 | -0.5% (inactive) | 11.8% (inactive) | 55.9 | -47.5% (inactive) | 113 | -0.595 (inactive) | -1.7e-05 (inactive) | 0.0061 (inactive) | 0.474% (inactive) | 32.3% (inactive) |
| CCOCC(=O)Nc1nc2c(s1)C(=O)CC(C)(C)C2 | 921 | 0.6% (inactive) | -38% (inactive) | 144 | -70.4% (inactive) | 122 | -0.541 (inactive) | 2.2e-05 (inactive) | 0.00739 (inactive) | 12.5% (inactive) | 39% (inactive) |
| COc1ccc2nc(CC(C)(C)CC(=O)O)c[n+]([O-])c2c1 | 377 | -1% (inactive) | -0.5% (inactive) | 110 | -11.7% (inactive) | 94 | -0.587 (inactive) | -1.8e-05 (inactive) | 0.0065 (inactive) | 10.6% (inactive) | 29.8% (inactive) |
| CCCc1nc(NCc2ccncc2)c2nnn(Cc3ccccc3F)c2n1 | 711 | -6.1% (inactive) | -40.7% (inactive) | 116 | -57% (inactive) | 120 | -0.507 (inactive) | -0.000136 (inactive) | 0.00544 (inactive) | 9.12% (inactive) | 19.1% (inactive) |
| CCN(CC)c1ccc2cc(-c3nc4ccccc4[nH]3)c(=O)oc2c1 | 437 | 11.7% (inactive) | 90.2% (active) | 98.9 | -74.3% (inactive) | 116 | -0.313 (inactive) | 4.5e-05 (inactive) | 0 (active) | 20.9% (inactive) | 32.6% (inactive) |
| Cc1ccc(NC(=O)C2CCCN2S(=O)(=O)c2cccc3cccnc23)cc1F (stereo not drawn) | 577 | -1.1% (inactive) | 3.5% (inactive) | 71.6 | -56.2% (inactive) | 100 | -0.55 (inactive) | -3.9e-05 (inactive) | 0.00633 (inactive) | 9.99% (inactive) | 33.6% (inactive) |
| Cc1c(C(=O)N2CCN(c3ccccc3)CC2)sc2ncnc(N3CCN(c4ccccc4)CC3)c12 | 613 | 6.2% (inactive) | 9.7% (inactive) | 107 | -70.4% (inactive) | 127 | -0.445 (inactive) | -1.1e-05 (inactive) | 0.00705 (inactive) | 7.72% (inactive) | 4.87% (inactive) |
| CC1=C(C(=O)OCc2ccccc2)C(c2ccco2)n2ncnc2N1 (stereo not drawn) | 811 | -2.8% (inactive) | 7% (inactive) | 117 | -31.8% (inactive) | 109 | -0.595 (inactive) | 4.7e-06 (inactive) | 0.00658 (inactive) | 9.4% (inactive) | 25.1% (inactive) |
| COc1cccc(-c2csc(N3CCN(CC(=O)Nc4ccc5c(c4)OCO5)CC3)n2)c1 | 262 | 3.1% (inactive) | -24.6% (inactive) | 88.4 | -4.3% (inactive) | 91.2 | -0.622 (inactive) | -1.3e-05 (inactive) | 0.00556 (inactive) | -45.8% (inactive) | -62.6% (inactive) |
| CN(Cc1nc(-c2ccncc2)no1)S(=O)(=O)c1ccc(Cl)cc1 | 601 | -6.4% (inactive) | -0.9% (inactive) | 88.3 | 1% (inactive) | 94.8 | -0.543 (inactive) | 6.1e-06 (inactive) | 0.00478 (inactive) | -18.2% (inactive) | -26.6% (inactive) |
| C#CCNc1c(C)c(C)nc2ncnn12 | 306 | -9.4% (inactive) | 32.2% (inactive) | 86.1 | -44.2% (inactive) | 89.3 | -0.592 (inactive) | -3.6e-05 (inactive) | 0.00371 (inactive) | 14.5% (inactive) | 9.86% (inactive) |
| N#Cc1cc2ccc(N3CCOCC3)cc2cc1C#N | 421 | -6.5% (inactive) | 9.5% (inactive) | 76.5 | -341% (inactive) | 103 | -0.0128 (active) | 1.2e-05 (inactive) | 0.00303 (inactive) | 7.25% (inactive) | 26.1% (inactive) |
| Cn1nnnc1SCc1cn2cccnc2n1 | 227 | 0.3% (inactive) | 9.5% (inactive) | 97.2 | -25.9% (inactive) | 117 | -0.106 (inactive) | 2.9e-05 (inactive) | 0.00615 (inactive) | 9.85% (inactive) | 9.08% (inactive) |
| CCCSc1nnc(-c2ccccc2NC(=O)CC)c(=O)[nH]1 | 632 | -9.3% (inactive) | -17.5% (inactive) | 86.8 | -43.8% (inactive) | 96.6 | -0.412 (inactive) | -4.2e-05 (inactive) | 0.00431 (inactive) | 4.4% (inactive) | -2.41% (inactive) |
| O=C(CN1CCCC1)Nc1ccc(NC(=O)Nc2ccccc2)cc1 | 433 | -5.7% (inactive) | 8.5% (inactive) | 96.4 | -132% (inactive) | 215 | -0.433 (inactive) | 7.1e-05 (inactive) | 0.00831 (inactive) | -33.7% (inactive) | -54.6% (inactive) |
| COC(=O)Nc1sc2c(c1C(N)=O)CCCCCC2 | 522 | 2% (inactive) | 18.9% (inactive) | 95.2 | -53.8% (inactive) | 92 | -0.509 (inactive) | -5.2e-05 (inactive) | 0.00644 (inactive) | 5.06% (inactive) | 17.8% (inactive) |
| COCCn1c(CN2CCN(c3cccc(Cl)c3)CC2)nc2c1c(=O)n(C)c(=O)n2C | 712 | -6.3% (inactive) | 5.4% (inactive) | 99.5 | -24.9% (inactive) | 120 | -0.582 (inactive) | -4e-05 (inactive) | 0.00601 (inactive) | 12.7% (inactive) | 15.3% (inactive) |

Source: PubChem BioAssay
